Source: paper PMC7862700, “An all-to-all approach to the identification of sequence-specific readers for epigenetic DNA modifications on cytosine”

Tests used:
Assay in all cases: DAPPL (digital affinity profiling via proximity ligation, sequencing); 10 mM Tris-HCl pH 7.5, 50 mM NaCl, 1 mM DTT, 4% glycerol, room temperature, 30 min; GST-TFs on glutathione beads, 16-mer random dsDNA library, 0.1% formaldehyde crosslink after washing; high values mean tight binding
FLI1 = target: T1, FLI1 (Homo sapiens, UniProt Q01543 1-452); conditions: protein: recombinant; tags: N-terminal GST; dsDNA, one strand shown
T1 sequence: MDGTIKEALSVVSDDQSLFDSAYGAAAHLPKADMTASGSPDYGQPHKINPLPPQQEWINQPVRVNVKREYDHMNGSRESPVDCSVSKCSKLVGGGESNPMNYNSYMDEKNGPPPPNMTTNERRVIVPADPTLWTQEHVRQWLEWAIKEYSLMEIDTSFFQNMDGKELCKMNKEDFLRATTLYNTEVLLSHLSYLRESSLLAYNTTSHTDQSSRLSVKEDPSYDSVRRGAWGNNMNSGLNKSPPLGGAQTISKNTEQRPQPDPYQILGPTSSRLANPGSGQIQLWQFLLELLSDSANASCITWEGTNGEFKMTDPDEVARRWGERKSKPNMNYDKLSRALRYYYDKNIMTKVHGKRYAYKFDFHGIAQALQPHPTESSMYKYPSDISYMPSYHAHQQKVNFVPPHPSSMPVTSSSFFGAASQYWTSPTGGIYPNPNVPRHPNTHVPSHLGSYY
How it was run: (§1)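 Sequencing on an Illumina NextSeq500 followed washing, crosslinking with 0.1% formaldehyde, proximity ligation (BsaI/T4 ligase, 1 h, 37 °C) and PCR amplification of pools that had been incubated for 30 min at room temperature with 200 nmole of a random double-stranded 16-mer DNA library in Tris/NaCl/DTT/glycerol buffer. Each pool held DNA-barcoded human transcription factors, expressed in yeast as GST fusions and captured on glutathione beads, plus a tag-only sample. Binding signal is a hexamer's read frequency for a factor divided by its frequency in the tag-only sample.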

ELK1 = target: T2, ELK1 (Homo sapiens, UniProt P19419 1-428); conditions: protein: recombinant; tags: N-terminal GST; dsDNA, one strand shown
T2 sequence: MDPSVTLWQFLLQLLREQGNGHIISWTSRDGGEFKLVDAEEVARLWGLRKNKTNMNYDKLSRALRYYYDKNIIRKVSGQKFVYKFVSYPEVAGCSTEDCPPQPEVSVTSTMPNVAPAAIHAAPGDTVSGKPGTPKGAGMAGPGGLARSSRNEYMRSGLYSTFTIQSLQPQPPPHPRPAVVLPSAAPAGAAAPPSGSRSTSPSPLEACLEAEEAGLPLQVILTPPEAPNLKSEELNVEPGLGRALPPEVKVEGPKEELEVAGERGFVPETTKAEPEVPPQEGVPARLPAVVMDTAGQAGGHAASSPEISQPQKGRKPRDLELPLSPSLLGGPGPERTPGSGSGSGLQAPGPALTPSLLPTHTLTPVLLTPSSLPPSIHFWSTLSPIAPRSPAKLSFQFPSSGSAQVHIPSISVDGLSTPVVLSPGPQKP
How it was run: as §1

GABPA = target: T3, GABPA (Homo sapiens, UniProt Q06546 1-454); conditions: protein: recombinant; tags: N-terminal GST; dsDNA, one strand shown
T3 sequence: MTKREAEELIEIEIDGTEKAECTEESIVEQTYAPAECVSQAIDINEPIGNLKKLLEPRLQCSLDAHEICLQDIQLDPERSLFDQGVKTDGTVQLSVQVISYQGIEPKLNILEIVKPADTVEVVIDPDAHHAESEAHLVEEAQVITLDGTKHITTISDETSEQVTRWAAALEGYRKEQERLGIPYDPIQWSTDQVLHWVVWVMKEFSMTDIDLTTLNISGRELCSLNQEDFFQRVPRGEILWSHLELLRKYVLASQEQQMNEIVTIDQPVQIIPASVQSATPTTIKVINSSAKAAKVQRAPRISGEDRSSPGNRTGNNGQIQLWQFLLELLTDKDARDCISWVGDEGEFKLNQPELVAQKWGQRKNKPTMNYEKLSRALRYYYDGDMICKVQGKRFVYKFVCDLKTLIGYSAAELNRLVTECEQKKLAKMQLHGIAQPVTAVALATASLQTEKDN
How it was run: as §1

ERG = target: T4, ERG (Homo sapiens, UniProt P11308 1-479); conditions: protein: recombinant; tags: N-terminal GST; dsDNA, one strand shown
T4 sequence: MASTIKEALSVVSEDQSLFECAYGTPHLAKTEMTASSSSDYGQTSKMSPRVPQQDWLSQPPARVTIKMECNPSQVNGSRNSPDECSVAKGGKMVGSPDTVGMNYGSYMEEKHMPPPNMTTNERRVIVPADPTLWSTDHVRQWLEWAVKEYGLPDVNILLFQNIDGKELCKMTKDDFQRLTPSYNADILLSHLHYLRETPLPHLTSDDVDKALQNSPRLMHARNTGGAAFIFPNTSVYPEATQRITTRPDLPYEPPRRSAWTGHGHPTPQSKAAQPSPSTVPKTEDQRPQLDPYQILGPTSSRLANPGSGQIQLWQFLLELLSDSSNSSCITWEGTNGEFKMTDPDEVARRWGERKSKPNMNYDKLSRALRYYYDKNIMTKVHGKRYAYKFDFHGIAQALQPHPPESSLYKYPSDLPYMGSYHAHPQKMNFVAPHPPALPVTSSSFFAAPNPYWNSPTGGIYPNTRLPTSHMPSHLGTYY
How it was run: as §1

ELF1 = ELF1 (Homo sapiens, UniProt P32519 1-619); conditions: protein: recombinant; tags: N-terminal GST; dsDNA, one strand shown
Sequence of ELF1 (P32519 whole entry): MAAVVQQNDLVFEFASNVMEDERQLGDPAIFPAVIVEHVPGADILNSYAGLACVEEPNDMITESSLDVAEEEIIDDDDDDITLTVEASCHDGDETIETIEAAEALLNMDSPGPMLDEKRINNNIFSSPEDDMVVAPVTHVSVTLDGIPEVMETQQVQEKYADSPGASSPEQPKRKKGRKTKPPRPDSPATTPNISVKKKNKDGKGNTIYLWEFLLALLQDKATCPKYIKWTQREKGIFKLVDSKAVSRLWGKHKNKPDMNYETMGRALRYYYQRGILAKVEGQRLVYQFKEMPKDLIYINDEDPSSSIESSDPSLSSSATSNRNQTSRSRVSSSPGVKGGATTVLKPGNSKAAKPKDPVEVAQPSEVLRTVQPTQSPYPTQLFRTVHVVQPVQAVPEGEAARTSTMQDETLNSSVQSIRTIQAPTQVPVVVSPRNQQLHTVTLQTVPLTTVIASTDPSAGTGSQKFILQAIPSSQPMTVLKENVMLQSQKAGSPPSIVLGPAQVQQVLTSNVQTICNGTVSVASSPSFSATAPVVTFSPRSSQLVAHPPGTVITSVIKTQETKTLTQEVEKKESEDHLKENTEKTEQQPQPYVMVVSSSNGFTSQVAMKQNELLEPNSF
How it was run: as §1

EHF = target: T5, EHF (Homo sapiens, UniProt Q9NZC4 1-300); conditions: protein: recombinant; tags: N-terminal GST; dsDNA, one strand shown
T5 sequence: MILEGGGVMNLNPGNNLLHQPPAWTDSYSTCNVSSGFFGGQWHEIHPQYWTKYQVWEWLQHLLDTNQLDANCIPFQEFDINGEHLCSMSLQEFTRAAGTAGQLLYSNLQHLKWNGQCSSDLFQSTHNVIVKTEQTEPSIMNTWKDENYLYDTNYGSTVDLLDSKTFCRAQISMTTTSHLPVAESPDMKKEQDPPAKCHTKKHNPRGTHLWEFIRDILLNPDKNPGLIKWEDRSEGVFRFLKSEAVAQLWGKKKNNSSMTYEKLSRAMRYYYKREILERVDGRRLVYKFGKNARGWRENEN
How it was run: as §1

SPI1 = SPI1 (Homo sapiens, UniProt P17947 1-270); conditions: protein: recombinant; tags: N-terminal GST; dsDNA, one strand shown
How it was run: as §1

SPIB = SPIB (Homo sapiens, UniProt Q01892 1-262); conditions: protein: recombinant; tags: N-terminal GST; dsDNA, one strand shown
Sequence of SPIB (Q01892 whole entry): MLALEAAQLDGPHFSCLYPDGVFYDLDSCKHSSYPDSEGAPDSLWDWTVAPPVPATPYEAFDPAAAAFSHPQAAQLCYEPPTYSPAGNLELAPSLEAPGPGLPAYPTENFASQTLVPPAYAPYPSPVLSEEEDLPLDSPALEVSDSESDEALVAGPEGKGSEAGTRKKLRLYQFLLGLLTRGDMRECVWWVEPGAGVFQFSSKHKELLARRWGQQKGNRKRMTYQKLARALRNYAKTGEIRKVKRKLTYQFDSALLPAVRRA
How it was run: as §1

ELK3 = target: T6, ELK3 (Homo sapiens, UniProt P41970 1-407); conditions: protein: recombinant; tags: N-terminal GST; dsDNA, one strand shown
T6 sequence: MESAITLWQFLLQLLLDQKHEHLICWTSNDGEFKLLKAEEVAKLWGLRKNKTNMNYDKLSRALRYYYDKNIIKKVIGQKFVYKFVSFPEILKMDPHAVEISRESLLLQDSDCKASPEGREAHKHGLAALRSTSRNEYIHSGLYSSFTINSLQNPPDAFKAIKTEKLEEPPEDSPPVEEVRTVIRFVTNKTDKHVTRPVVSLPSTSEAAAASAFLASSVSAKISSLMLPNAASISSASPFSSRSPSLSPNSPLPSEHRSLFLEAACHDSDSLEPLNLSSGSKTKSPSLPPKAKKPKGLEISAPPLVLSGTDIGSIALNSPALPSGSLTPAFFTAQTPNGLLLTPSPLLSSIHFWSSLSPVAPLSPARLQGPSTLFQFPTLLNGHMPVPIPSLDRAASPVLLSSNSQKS
How it was run: as §1

FEV = target: T7, FEV (Homo sapiens, UniProt Q99581 1-238); conditions: protein: recombinant; tags: N-terminal GST; dsDNA, one strand shown
T7 sequence: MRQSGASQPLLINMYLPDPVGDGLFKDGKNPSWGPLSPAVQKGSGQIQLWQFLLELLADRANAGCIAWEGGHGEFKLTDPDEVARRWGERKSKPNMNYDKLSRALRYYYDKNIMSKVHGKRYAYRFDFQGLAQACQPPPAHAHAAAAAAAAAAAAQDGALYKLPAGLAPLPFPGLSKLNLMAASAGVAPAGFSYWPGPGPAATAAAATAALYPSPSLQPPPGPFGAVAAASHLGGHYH
How it was run: as §1

ETV5 = ETV5 (Homo sapiens, UniProt P41161 1-510); conditions: protein: recombinant; tags: N-terminal GST; dsDNA, one strand shown
Sequence of ETV5 (P41161 whole entry): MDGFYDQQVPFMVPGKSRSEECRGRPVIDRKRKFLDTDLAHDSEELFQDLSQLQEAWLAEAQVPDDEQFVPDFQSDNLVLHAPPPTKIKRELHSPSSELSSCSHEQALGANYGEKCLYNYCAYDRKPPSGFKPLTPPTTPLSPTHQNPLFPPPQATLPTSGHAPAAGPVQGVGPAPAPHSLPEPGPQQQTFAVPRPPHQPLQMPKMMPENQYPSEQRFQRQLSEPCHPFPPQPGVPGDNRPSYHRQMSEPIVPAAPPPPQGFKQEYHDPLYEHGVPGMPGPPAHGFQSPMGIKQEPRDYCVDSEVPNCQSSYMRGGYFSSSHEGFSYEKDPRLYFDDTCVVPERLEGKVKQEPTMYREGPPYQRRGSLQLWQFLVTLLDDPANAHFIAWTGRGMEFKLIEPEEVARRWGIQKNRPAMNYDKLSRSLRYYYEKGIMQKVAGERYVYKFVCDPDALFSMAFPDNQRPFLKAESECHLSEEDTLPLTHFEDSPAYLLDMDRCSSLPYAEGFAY
How it was run: as §1

HSF1 = HSF1 (Homo sapiens, UniProt Q00613 1-529); conditions: protein: recombinant; tags: N-terminal GST; chain copies: 3; dsDNA, one strand shown
Sequence of HSF1 (Q00613 whole entry): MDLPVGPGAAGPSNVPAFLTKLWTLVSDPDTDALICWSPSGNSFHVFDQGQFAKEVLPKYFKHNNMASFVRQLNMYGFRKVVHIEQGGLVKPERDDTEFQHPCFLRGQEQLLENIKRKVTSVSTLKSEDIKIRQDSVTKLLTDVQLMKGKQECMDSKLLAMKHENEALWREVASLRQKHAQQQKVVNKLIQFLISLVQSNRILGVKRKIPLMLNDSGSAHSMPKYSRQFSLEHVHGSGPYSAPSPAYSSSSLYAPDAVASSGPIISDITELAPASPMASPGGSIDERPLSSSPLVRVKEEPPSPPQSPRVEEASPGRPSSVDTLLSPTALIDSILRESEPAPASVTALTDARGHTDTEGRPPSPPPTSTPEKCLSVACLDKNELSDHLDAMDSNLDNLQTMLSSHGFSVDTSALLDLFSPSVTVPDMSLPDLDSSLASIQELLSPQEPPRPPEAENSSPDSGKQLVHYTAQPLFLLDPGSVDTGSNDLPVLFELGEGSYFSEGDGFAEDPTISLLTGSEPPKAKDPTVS
How it was run: as §1

SPIC = target: T8, SPIC (Homo sapiens, UniProt Q8N5J4 1-248); conditions: protein: recombinant; tags: N-terminal GST; dsDNA, one strand shown
T8 sequence: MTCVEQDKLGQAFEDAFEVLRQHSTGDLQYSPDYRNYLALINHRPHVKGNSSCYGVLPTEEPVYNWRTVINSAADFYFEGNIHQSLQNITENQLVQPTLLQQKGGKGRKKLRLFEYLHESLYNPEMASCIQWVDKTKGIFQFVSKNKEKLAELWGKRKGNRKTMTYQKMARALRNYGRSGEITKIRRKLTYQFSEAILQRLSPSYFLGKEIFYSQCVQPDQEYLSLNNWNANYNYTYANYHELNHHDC
How it was run: as §1

ELF4 = ELF4 (Homo sapiens, UniProt Q99607 1-663); conditions: protein: recombinant; tags: N-terminal GST; dsDNA, one strand shown
Sequence of ELF4 (Q99607 whole entry): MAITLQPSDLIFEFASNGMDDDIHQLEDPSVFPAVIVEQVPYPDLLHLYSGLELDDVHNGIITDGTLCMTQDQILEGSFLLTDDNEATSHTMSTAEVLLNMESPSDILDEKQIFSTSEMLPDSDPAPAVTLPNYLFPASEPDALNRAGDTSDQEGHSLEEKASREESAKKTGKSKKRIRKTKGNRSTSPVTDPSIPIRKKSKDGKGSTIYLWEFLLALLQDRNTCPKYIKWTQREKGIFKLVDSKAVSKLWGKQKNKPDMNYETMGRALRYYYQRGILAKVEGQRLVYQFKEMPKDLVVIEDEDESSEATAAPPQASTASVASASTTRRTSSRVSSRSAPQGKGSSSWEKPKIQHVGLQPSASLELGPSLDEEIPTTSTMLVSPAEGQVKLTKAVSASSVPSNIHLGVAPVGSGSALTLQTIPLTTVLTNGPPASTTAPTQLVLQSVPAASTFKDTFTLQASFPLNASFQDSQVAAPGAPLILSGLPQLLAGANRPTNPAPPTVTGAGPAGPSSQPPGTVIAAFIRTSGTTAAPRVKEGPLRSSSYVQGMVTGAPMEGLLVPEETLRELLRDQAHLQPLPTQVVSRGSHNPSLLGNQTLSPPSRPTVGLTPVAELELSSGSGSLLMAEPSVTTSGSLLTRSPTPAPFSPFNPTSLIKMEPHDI
How it was run: as §1

ELK4 = target: T9, ELK4 (Homo sapiens, UniProt P28324-2 1-405); conditions: protein: recombinant; tags: N-terminal GST; dsDNA, one strand shown
T9 sequence: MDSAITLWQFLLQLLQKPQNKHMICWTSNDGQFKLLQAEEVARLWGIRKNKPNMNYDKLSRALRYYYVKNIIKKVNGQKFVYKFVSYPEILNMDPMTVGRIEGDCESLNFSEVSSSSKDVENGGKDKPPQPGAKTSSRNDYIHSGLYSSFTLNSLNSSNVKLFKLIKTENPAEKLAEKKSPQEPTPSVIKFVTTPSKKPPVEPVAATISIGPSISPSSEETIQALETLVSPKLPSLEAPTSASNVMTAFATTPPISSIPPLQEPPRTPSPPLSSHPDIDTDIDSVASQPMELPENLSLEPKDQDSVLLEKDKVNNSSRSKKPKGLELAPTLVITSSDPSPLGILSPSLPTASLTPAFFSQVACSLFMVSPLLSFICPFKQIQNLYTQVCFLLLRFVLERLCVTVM
How it was run: as §1

ETV2 = target: T10, ETV2 (Homo sapiens, UniProt O00321 1-342); conditions: protein: recombinant; tags: N-terminal GST; dsDNA, one strand shown
T10 sequence: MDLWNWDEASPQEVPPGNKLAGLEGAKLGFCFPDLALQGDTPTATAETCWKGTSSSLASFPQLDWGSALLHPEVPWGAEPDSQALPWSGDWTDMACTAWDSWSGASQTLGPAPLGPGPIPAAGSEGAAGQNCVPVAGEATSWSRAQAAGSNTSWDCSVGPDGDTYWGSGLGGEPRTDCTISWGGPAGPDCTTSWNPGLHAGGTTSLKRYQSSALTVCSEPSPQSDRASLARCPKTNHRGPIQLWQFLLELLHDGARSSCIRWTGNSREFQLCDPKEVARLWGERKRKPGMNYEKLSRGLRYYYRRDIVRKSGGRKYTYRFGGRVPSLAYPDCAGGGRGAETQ
How it was run: as §1

ELF3 = target: T11, ELF3 (Homo sapiens, UniProt P78545 1-371); conditions: protein: recombinant; tags: N-terminal GST; dsDNA, one strand shown
T11 sequence: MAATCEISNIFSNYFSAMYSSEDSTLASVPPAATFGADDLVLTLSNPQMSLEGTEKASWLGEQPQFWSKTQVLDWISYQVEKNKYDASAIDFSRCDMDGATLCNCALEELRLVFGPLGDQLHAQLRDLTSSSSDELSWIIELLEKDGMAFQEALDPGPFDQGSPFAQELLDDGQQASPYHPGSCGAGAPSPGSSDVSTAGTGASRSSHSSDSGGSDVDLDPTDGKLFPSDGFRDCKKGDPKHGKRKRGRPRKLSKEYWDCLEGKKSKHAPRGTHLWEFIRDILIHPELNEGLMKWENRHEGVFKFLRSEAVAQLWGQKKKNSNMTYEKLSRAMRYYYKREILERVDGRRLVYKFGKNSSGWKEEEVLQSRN
How it was run: as §1

CRX = CRX (Homo sapiens, UniProt O43186 1-299); conditions: protein: recombinant; tags: N-terminal GST; dsDNA, one strand shown
Sequence of CRX (O43186 whole entry): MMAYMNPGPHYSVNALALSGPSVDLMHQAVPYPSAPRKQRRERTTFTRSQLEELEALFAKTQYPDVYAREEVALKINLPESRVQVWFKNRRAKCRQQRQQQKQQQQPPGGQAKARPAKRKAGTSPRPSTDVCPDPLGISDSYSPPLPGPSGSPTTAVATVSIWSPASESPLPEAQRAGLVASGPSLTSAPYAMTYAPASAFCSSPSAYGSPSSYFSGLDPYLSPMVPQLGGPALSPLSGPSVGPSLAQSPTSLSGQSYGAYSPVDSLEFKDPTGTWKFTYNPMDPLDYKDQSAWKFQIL
How it was run: as §1

ETV1 = ETV1 (Homo sapiens, UniProt P50549 1-477); conditions: protein: recombinant; tags: N-terminal GST; dsDNA, one strand shown
Sequence of ETV1 (P50549 whole entry): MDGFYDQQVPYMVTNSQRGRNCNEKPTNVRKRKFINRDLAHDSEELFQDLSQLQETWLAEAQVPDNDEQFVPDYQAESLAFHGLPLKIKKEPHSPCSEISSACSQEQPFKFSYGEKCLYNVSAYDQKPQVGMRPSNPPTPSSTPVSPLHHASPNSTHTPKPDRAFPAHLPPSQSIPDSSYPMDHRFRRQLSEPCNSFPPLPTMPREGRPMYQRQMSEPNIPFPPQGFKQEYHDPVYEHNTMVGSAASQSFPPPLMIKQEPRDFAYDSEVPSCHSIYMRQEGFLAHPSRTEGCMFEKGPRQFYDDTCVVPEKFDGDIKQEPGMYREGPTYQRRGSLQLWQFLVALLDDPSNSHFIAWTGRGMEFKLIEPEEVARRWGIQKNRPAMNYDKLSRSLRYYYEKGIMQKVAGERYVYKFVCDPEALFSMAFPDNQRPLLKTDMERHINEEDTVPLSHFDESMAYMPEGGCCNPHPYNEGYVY
How it was run: as §1

For ATTTAC, the binding signal (FLI1) was 1.22 fold enrichment (6-mer frequency, TF over GST control), the binding signal (ELK1) was 1.29 fold enrichment (6-mer frequency, TF over GST control) and the binding signal (GABPA) was 1.23 fold enrichment (6-mer frequency, TF over GST control). The binding signal (ERG) was 1.27 fold enrichment (6-mer frequency, TF over GST control), the binding signal (ELF1) was 1.28 fold enrichment (6-mer frequency, TF over GST control) and the binding signal (EHF) was 1.33 fold enrichment (6-mer frequency, TF over GST control). The binding signal (SPI1) was 1.28 fold enrichment (6-mer frequency, TF over GST control), the binding signal (SPIB) was 1.23 fold enrichment (6-mer frequency, TF over GST control) and the binding signal (ELK3) was 1.21 fold enrichment (6-mer frequency, TF over GST control). For the same sequence, the binding signal (FEV) was 1.3 fold enrichment (6-mer frequency, TF over GST control), the binding signal (ETV5) was 1.33 fold enrichment (6-mer frequency, TF over GST control) and the binding signal (HSF1) was 1.38 fold enrichment (6-mer frequency, TF over GST control). The binding signal (SPIC) was 1.2 fold enrichment (6-mer frequency, TF over GST control), the binding signal (ELF4) was 1.33 fold enrichment (6-mer frequency, TF over GST control) and the binding signal (ELK4) was 1.23 fold enrichment (6-mer frequency, TF over GST control). For the same sequence, the binding signal (ETV2) was 1.16 fold enrichment (6-mer frequency, TF over GST control), the binding signal (ELF3) was 1.27 fold enrichment (6-mer frequency, TF over GST control) and the binding signal (CRX) was 1.75 fold enrichment (6-mer frequency, TF over GST control). The binding signal (ETV1) was 1.22 fold enrichment (6-mer frequency, TF over GST control).
